Results reported in PubChem BioAssay AID1159580 (chemical genetic matrix, 2015).
Values joined by “and” are separate entries in the source; they are usually repeats but may differ in a detail not shown here. Identical values can stand only once. The whole screen tested about 5,500 compounds, of which about 2,000 (36%) were called active. Inconclusive results (about 18%) are left out. Rule as the data show it: active = normalized growth mostly below about 0.91 (no sharp cut-off); inconclusive = no clear call, values can overlap the other calls; inactive = mostly above about 0.92. This is one part of the list.

Test: chemical genetic growth profiling, strain panel (AID 1159580);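 also: tested at 20 µM; growth read once vehicle control cultures reached saturation at 30 °C; 1 = growth at the plate median or of vehicle wells; lower values mean less growth of the strain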
Details: S. cerevisiae deletion strains, growth OD

Measured: normalized growth

C[C@@H]1CC[C@@]2(OC1)OC1CC3C4CC=C5C[C@@H](O)CC[C@]5(C)C4CC[C@]3(C)C1[C@@H]2C (some centres not stated)
inactive: locus YAL021C, strain ccr4, stronger effect = lower value 1.02 | locus YAL026C, strain drs2, stronger effect = lower value 1.01 | locus YAL030W, strain snc1, stronger effect = lower value 0.996 | locus YBL061C, strain skt5, stronger effect = lower value 0.996 | locus YBR009C, strain hhf1, stronger effect = lower value 1.01 | locus YBR021W, strain FUR4, stronger effect = lower value 1.06 | locus YBR023C, strain chs3, stronger effect = lower value 1 | locus YBR171W, strain sec66, stronger effect = lower value 1 | locus YBR229C, strain ROT2, stronger effect = lower value 1 | locus YBR231C, strain swc5, stronger effect = lower value 0.996 | locus YBR279W, strain paf1, stronger effect = lower value 1 | locus YCL011C, strain gbp2, stronger effect = lower value 1.01 | locus YCL016C, strain dcc1, stronger effect = lower value 0.996 | locus YCL029C, strain bik1, stronger effect = lower value 0.965 | locus YCL061C, strain MRC1, stronger effect = lower value 0.999 | locus YCL069W, strain vba3, stronger effect = lower value 0.995 | locus YCR088W, strain abp1, stronger effect = lower value 1 | locus YDL005C, strain med2, stronger effect = lower value 1 | locus YDL035C, strain GPR1, stronger effect = lower value 1.02 | locus YDL040C, strain nat1, stronger effect = lower value 1 | locus YDL074C, strain BRE1, stronger effect = lower value 1.02 | locus YDL101C, strain DUN1, stronger effect = lower value 0.99 | locus YDL134C, strain PPH21, stronger effect = lower value 0.977 | locus YDL185W, strain tfp1, stronger effect = lower value 0.959 | locus YDL192W, strain arf1, stronger effect = lower value 0.981 | locus YDR001C, strain nth1, stronger effect = lower value 1 | locus YDR069C, strain doa4, stronger effect = lower value 1.01 | locus YDR101C, strain arx1, stronger effect = lower value 0.997 | locus YDR137W, strain rgp1, stronger effect = lower value 0.991 | locus YDR150W, strain NUM1, stronger effect = lower value 0.995 | locus YDR159W, strain sac3, stronger effect = lower value 0.997 | locus YDR162C, strain NBP2, stronger effect = lower value 1.01 | locus YDR195W, strain ref2 0.991 | locus YDR297W, strain sur2, stronger effect = lower value 1.01 | locus YDR318W, strain mcm21, stronger effect = lower value 0.972 | locus YDR334W, strain swr1, stronger effect = lower value 1.01 | locus YDR335W, strain msn5, stronger effect = lower value 1 | locus YDR388W, stronger effect = lower value 0.976 | locus YDR392W, strain spt3, stronger effect = lower value 0.985 | locus YDR502C, strain sam2, stronger effect = lower value 0.986 | locus YEL003W, strain gim4, stronger effect = lower value 1 | locus YEL037C, strain rad23, stronger effect = lower value 0.994 | locus YEL061C, strain CIN8 (second series), stronger effect = lower value 1.01 | locus YER015W, strain faa2, stronger effect = lower value 0.979 | locus YER016W, strain bim1, stronger effect = lower value 0.993 | locus YER110C, stronger effect = lower value 0.969 | locus YER111C, strain swi4, stronger effect = lower value 1.01 | locus YER155C, strain BEM2 (second series), stronger effect = lower value 1.02 | locus YER155C, strain BEM2, stronger effect = lower value 1 | locus YER167W, strain BCK2, stronger effect = lower value 1.01 | locus YFR010W, strain ubp6, stronger effect = lower value 1.01 | locus YGL078C, strain dbp3, stronger effect = lower value 0.973 | locus YGL086W, strain mad1, stronger effect = lower value 0.997 | locus YGL167C, strain pmr1, stronger effect = lower value 0.994 | locus YGL173C, strain kem1, stronger effect = lower value 1.01 | locus YGL227W, strain vid30, stronger effect = lower value 0.978 | locus YGL240W, strain doc1, stronger effect = lower value 0.985 | locus YGL248W, strain PDE1, stronger effect = lower value 1.01 | locus YGL253W, strain hxk2, stronger effect = lower value 1.01 | locus YGR078C, strain PAC10, stronger effect = lower value 0.982 | locus YGR135W, strain pre9, stronger effect = lower value 0.951 | locus YGR252W, strain gcn5, stronger effect = lower value 0.989 | locus YHR013C, strain ard1, stronger effect = lower value 0.986 | locus YHR027C, strain rpn1, stronger effect = lower value 0.986 | locus YHR030C, strain SLT2, stronger effect = lower value 0.994 and 0.991 | locus YHR079C, strain IRE1 (second series), stronger effect = lower value 0.979 | locus YHR079C, strain IRE1, stronger effect = lower value 0.979 | locus YHR094C, strain hxt1, stronger effect = lower value 0.985 | locus YHR129C, strain ARP1, stronger effect = lower value 0.993 | locus YHR142W, strain chs7, stronger effect = lower value 1.01 | locus YHR200W, strain rpn10, stronger effect = lower value 0.999 | locus YIL066C, strain RNR3, stronger effect = lower value 1.01 | locus YIL073C, strain SPO22, stronger effect = lower value 0.882 | locus YIL125W, strain kgd1, stronger effect = lower value 0.985 | locus YIR030C, strain dcg1, stronger effect = lower value 0.96 | locus YJL092W, strain hpr5, stronger effect = lower value 1 | locus YJL095W, strain BCK1 (second series), stronger effect = lower value 0.995 | locus YJL095W, strain BCK1, stronger effect = lower value 0.989 and 0.99 | locus YJL115W, strain asf1, stronger effect = lower value 0.997 | locus YJL129C, strain trk1, stronger effect = lower value 0.97 | locus YJL134W, strain LCB3, stronger effect = lower value 1 | locus YJL154C, strain vps35, stronger effect = lower value 0.998 | locus YJL164C, strain tpk1, stronger effect = lower value 1 | locus YJL166W, strain qcr8, stronger effect = lower value 1.01 | locus YJL168C, strain set2, stronger effect = lower value 0.977 | locus YJL187C, strain SWE1 (second series), stronger effect = lower value 0.988 | locus YJL187C, strain SWE1, stronger effect = lower value 1.02 | locus YJR043C, strain POL32, stronger effect = lower value 1.04 | locus YJR066W, strain TOR1, stronger effect = lower value 0.95 | locus YKL009W, strain mrt4, stronger effect = lower value 0.986 | locus YKL068W, stronger effect = lower value 0.984 | locus YKL085W, strain MDH1 (second series), stronger effect = lower value 0.998 | locus YKL085W, strain MDH1, stronger effect = lower value 0.998 | locus YKL160W, strain elf1, stronger effect = lower value 0.987 | locus YKR001C, strain vps1, stronger effect = lower value 0.985 | locus YKR026C, strain gcn3, stronger effect = lower value 1 | locus YKR091W, strain srl3, stronger effect = lower value 0.996 | locus YLL001W, strain dnm1, stronger effect = lower value 0.997 | locus YLL026W, stronger effect = lower value 1 | locus YLL041C, strain sdh2, stronger effect = lower value 1 | locus YLR027C, strain aat2, stronger effect = lower value 0.993 | locus YLR039C, strain RIC1, stronger effect = lower value 1.05 | locus YLR058C, strain SHM2, stronger effect = lower value 1 | locus YLR102C, strain apc9, stronger effect = lower value 0.986 | locus YLR113W, strain HOG1, stronger effect = lower value 0.964 | locus YLR221C, strain rsa3, stronger effect = lower value 0.989 | locus YLR258W, strain gsy2, stronger effect = lower value 0.995 | locus YLR262C, strain YPT6 (second series), stronger effect = lower value 0.994 | locus YLR262C, strain YPT6, stronger effect = lower value 1.1 | locus YLR268W, strain sec22, stronger effect = lower value 1.01 | locus YLR320W, strain mms22, stronger effect = lower value 0.995 | locus YLR342W, strain FKS1, stronger effect = lower value 0.996 | locus YLR357W, strain rsc2, stronger effect = lower value 1.04 | locus YLR370C, strain arc18, stronger effect = lower value 1 | locus YLR371W, strain rom2, stronger effect = lower value 0.964 | locus YLR384C, strain iki3, stronger effect = lower value 1 | locus YLR418C, strain cdc73, stronger effect = lower value 0.992 | locus YML016C, strain PPZ1, stronger effect = lower value 1.01 | locus YML032C, strain rad52, stronger effect = lower value 0.971 | locus YML120C, strain ndi1, stronger effect = lower value 1 | locus YML124C, strain tub3, stronger effect = lower value 0.978 | locus YMR058W, strain fet3, stronger effect = lower value 1 | locus YMR078C, strain ctf18, stronger effect = lower value 0.951 | locus YMR125W, strain sto1, stronger effect = lower value 0.995 | locus YMR129W, stronger effect = lower value 0.996 | locus YMR205C, strain PFK2, stronger effect = lower value 0.995 | locus YMR223W, strain ubp8, stronger effect = lower value 0.963 | locus YMR231W, strain pep5, stronger effect = lower value 1.02 | locus YMR263W, strain SAP30, stronger effect = lower value 0.988 | locus YMR307W, strain GAS1, stronger effect = lower value 1.24 | locus YNL067W, strain RPL9B, stronger effect = lower value 0.973 | locus YNL071W, strain lat1, stronger effect = lower value 1.01 | locus YNL153C, strain GIM3, stronger effect = lower value 0.99 | locus YNL183C, strain NPR1, stronger effect = lower value 0.964 | locus YNL209W, strain ssb2, stronger effect = lower value 0.997 | locus YNL233W, strain BNI4, stronger effect = lower value 1.01 | locus YNL248C, strain rpa49, stronger effect = lower value 0.999 | locus YNL250W, strain rad50, stronger effect = lower value 0.954 | locus YNL271C, strain bni1, stronger effect = lower value 0.986 | locus YNL298W, strain CLA4, stronger effect = lower value 0.977 | locus YNL307C, strain MCK1, stronger effect = lower value 0.992 | locus YNL322C, strain KRE1 (second series), stronger effect = lower value 0.997 | locus YNR049C, strain mso1, stronger effect = lower value 1 | locus YNR052C, strain pop2, stronger effect = lower value 0.968 | locus YOL012C, strain htz1 1.17 | locus YOL147C, strain pex11, stronger effect = lower value 0.979 | locus YOR001W, strain rrp6, stronger effect = lower value 0.982 | locus YOR061W, strain CKA2, stronger effect = lower value 1.01 | locus YOR069W, strain VPS5, stronger effect = lower value 0.996 | locus YOR070C, strain gyp1, stronger effect = lower value 0.985 | locus YOR080W, strain dia2, stronger effect = lower value 0.999 | locus YOR083W, strain WHI5, stronger effect = lower value 0.983 | locus YOR106W, strain vam3, stronger effect = lower value 0.994 | locus YOR136W, strain idh2, stronger effect = lower value 0.989 | locus YOR144C, strain elg1, stronger effect = lower value 0.99 | locus YOR184W, strain ser1, stronger effect = lower value 1.03 | locus YOR231W, strain MKK1, stronger effect = lower value 0.988 | locus YOR265W, strain rbl2, stronger effect = lower value 1.01 | locus YOR270C, strain vph1, stronger effect = lower value 0.999 | locus YOR290C, strain snf2, stronger effect = lower value 0.949 | locus YOR316C, strain cot1, stronger effect = lower value 0.974 | locus YPL051W, strain arl3, stronger effect = lower value 0.999 | locus YPL055C, strain LGE1, stronger effect = lower value 1.03 | locus YPL078C, strain atp4, stronger effect = lower value 1.01 | locus YPL106C, strain sse1, stronger effect = lower value 1.02 | locus YPL240C, strain hsp82, stronger effect = lower value 0.986 | locus YPL256C, strain CLN2, stronger effect = lower value 0.974 | locus YPR119W, strain clb2, stronger effect = lower value 0.967 | locus YPR141C, strain kar3, stronger effect = lower value 0.951 | locus YPR163C, strain tif3, stronger effect = lower value 0.969 | locus YPR167C, strain met16, stronger effect = lower value 0.983 | strain wtn01, stronger effect = lower value 1.01
